PubChem BioAssay (NCATS)
Inconclusive results are not listed. A call without a number means that no potency is given here. The source made the active and inactive calls. Calls come from the whole dose curve; as a rule, active = well fitted curve in the direction sought with a large enough effect; inconclusive = small, poorly fitted or top-dose-only effect, or another doubt; inactive = no such curve, though single readings can be large; an effect the other way counts as inactive or inconclusive.

Experiments:
[1] = Quantitative High-Throughput drug screen in 47 multiple myeloma cell lines against the NCATS MIPE library collection: EJM_DSMZ cell viability assay (AID 1918926; note: nearly all actives have a fitted effect of over 30% in size; note: potency is the fitted concentration of half-maximal effect)
Procedure, shortened: (§1)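 Primary qHTS used for cherry-picking: cells at 500/well, library compounds for 48 h (37C, 5% CO2), luminescent ATP assay.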

[2] = Quantitative High-Throughput drug screen in 47 multiple myeloma cell lines against the NCATS MIPE library collection: AMO1_DSMZ cell viability assay (AID 1918927; note: nearly all actives have a fitted effect of over 30% in size; note: potency is the fitted concentration of half-maximal effect)
Procedure, shortened: as §1

[3] = Quantitative High-Throughput drug screen in 47 multiple myeloma cell lines against the NCATS MIPE library collection: ARP1_JJKsccF8 cell viability assay (AID 1918928; note: nearly all actives have a fitted effect of over 40% in size; note: potency is the fitted concentration of half-maximal effect)
Procedure, shortened: (§2)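 500 cells/well; MIPE 4.0 library pinned in; 48 h, 37 °C, 5% CO2; CellTiter-Glo ATP luminescence. Controls: DMSO = 100% viability, medium only = 0%.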

[4] = Quantitative High-Throughput drug screen in 47 multiple myeloma cell lines against the NCATS MIPE library collection: ARD_JJKsccE7 cell viability assay (AID 1918929; note: potency is the fitted concentration of half-maximal effect)
Procedure, shortened: as §1

[5] = Quantitative High-Throughput drug screen in 47 multiple myeloma cell lines against the NCATS MIPE library collection: Karpas620_DSMZ cell viability assay (AID 1918959); note: nearly all actives have a fitted effect of over 30% in size; note: potency is the fitted concentration of half-maximal effect
Procedure, shortened: (§3)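 Approved and investigational drugs from MIPE 4.0 were added by pin tool to 500 cells per well. After 48 hours at 37C, ATP-based CellTiter-Glo luminescence indicated remaining viability.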

[6] = Quantitative High-Throughput drug screen in 47 multiple myeloma cell lines against the NCATS MIPE library collection: Karpas417_ECACC cell viability assay (AID 1918961); conditions: Karpas417 myeloma viability, CellTiter-Glo ATP luminescence, 48 h; viability (% of DMSO): at 45.8 µM (top of the series)
Procedure, shortened: (§4)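 Inhibition of cell viability is measured here. Each line was plated at 500 cells per well, treated with MIPE 4.0 drugs, kept 48 hours at 37C, then assayed for ATP content by CellTiter-Glo luminescence.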

[7] = Quantitative High-Throughput drug screen in 47 multiple myeloma cell lines against the NCATS MIPE library collection: KHM11_PLB cell viability assay (AID 1918962); note: nearly all actives have a fitted effect of over 35% in size; note: potency is the fitted concentration of half-maximal effect
Procedure, shortened: as §3

[8] = Quantitative High-Throughput drug screen in 47 multiple myeloma cell lines against the NCATS MIPE library collection: JIM3_ECACC cell viability assay (AID 1918963; note: nearly all actives have a fitted effect of over 35% in size; note: potency is the fitted concentration of half-maximal effect)
Procedure, shortened: as §3

[9] = Quantitative High-Throughput drug screen in 47 multiple myeloma cell lines against the NCATS MIPE library collection: H1112_PLB cell viability assay (AID 1918967; note: nearly all actives have a fitted effect of over 30% in size; note: potency is the fitted concentration of half-maximal effect)
Procedure, shortened: as §1

[10] = Quantitative High-Throughput drug screen in 47 multiple myeloma cell lines against the NCATS MIPE library collection: Karpas25_ECACC cell viability assay (AID 1918968; note: nearly all actives have a fitted effect of over 35% in size; note: potency is the fitted concentration of half-maximal effect)
Procedure, shortened: as §1

[11] = Quantitative High-Throughput drug screen in 47 multiple myeloma cell lines against the NCATS MIPE library collection: KMS27_JCRB cell viability assay (AID 1918970); note: nearly all actives have a fitted effect of over 30% in size; note: potency is the fitted concentration of half-maximal effect
Procedure, shortened: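 CellTiter-Glo luminescence after 48 h drug exposure at 37 °C; 500 cells/well, 1536-well format, pin-tool compound addition; DMSO = 100%, media-only = 0% viability.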

[12] = Quantitative High-Throughput drug screen in 47 multiple myeloma cell lines against the NCATS MIPE library collection: KMS12PE_JCRB cell viability assay (AID 1918972); note: nearly all actives have a fitted effect of over 30% in size; note: potency is the fitted concentration of half-maximal effect
Procedure, shortened: as §4

[13] = Quantitative High-Throughput drug screen in 47 multiple myeloma cell lines against the NCATS MIPE library collection: KMM1_JCRB cell viability assay (AID 1918960); note: nearly all actives have a fitted effect of over 30% in size; note: potency is the fitted concentration of half-maximal effect
Procedure, shortened: as §2

[14] = Quantitative High-Throughput drug screen in 47 multiple myeloma cell lines against the NCATS MIPE library collection: KMS20_JCRB cell viability assay (AID 1918973); note: nearly all actives have a fitted effect of over 45% in size; note: potency is the fitted concentration of half-maximal effect
Procedure, shortened: as §1

[15] = Quantitative High-Throughput drug screen in 47 multiple myeloma cell lines against the NCATS MIPE library collection: KMS26_JCRB cell viability assay (AID 1918975); note: nearly all actives have a fitted effect of over 45% in size; note: potency is the fitted concentration of half-maximal effect
Procedure, shortened: (§5)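 Relative luminescence from CellTiter-Glo served as the viability signal, referenced to DMSO-treated (100%) and cell-free medium (0%) controls. Treatment lasted 48 hours at 37C with 500 cells per well.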

[16] = Quantitative High-Throughput drug screen in 47 multiple myeloma cell lines against the NCATS MIPE library collection: INA6_PLB cell viability assay (AID 1918965; note: nearly all actives have a fitted effect of over 55% in size; note: potency is the fitted concentration of half-maximal effect)
Procedure, shortened: as §4

[17] = Quantitative High-Throughput drug screen in 47 multiple myeloma cell lines against the NCATS MIPE library collection: JIM1_ECACC cell viability assay (AID 1918964)
Procedure, shortened: as §1

[18] = Quantitative High-Throughput drug screen in 47 multiple myeloma cell lines against the NCATS MIPE library collection: KMS12BM_JCRB cell viability assay (AID 1918971); note: nearly all actives have a fitted effect of over 35% in size
Procedure, shortened: as §5

Structure (SMILES) | Potency [1] | Potency [2] | Potency [3] | Potency [4] | Potency [5] | Potency [6] | Potency [7] | Potency [8] | Potency [9] | Potency [10] | Potency [11] | Potency [12] | Potency [13] | Potency [14] | Potency [15] | Potency [16] | Potency [17] | Potency [18]
COc1c(N2CCNC(C)C2)c(F)cc2c(=O)c(C(=O)O)cn(C3CC3)c12 (stereo not given) | inactive | inactive | inactive | inactive | inactive | inactive | inactive | inactive | inactive | inactive | inactive | inactive | – | – | – | – | – | –
COc1ccc(C(=O)CC(=O)c2ccc(C(C)(C)C)cc2)cc1 | 1.48 µM (active) | 1.87 µM (active) | 10.5 µM (active) | 18.7 µM (active) | 4.18 µM (active) | – | – | – | 7.43 µM (active) | 2.35 µM (active) | 3.32 µM (active) | 5.26 µM (active) | 7.43 µM (active) | 2.96 µM (active) | 7.43 µM (active) | – | – | –
CN1CCN(c2c(F)cc3c(=O)c(C(=O)O)cn(CCF)c3c2F)CC1 | inactive | inactive | inactive | inactive | inactive | – | – | inactive | inactive | inactive | inactive | inactive | inactive | – | – | – | – | –
NC(=O)c1cccc(N)c1 | inactive | inactive | inactive | – | inactive | – | – | inactive | inactive | inactive | – | inactive | inactive | – | inactive | inactive | – | –
CC(C)(C)NC(=O)[C@H]1CC[C@H]2[C@@H]3CC[C@H]4NC(=O)C=C[C@]4(C)[C@H]3CC[C@]12C | 0.662 µM (active) | 18.7 µM (active) | inactive | 20.9 µM (active) | – | – | 1.18 µM (active) | 4.18 µM (active) | 1.18 µM (active) | 0.662 µM (active) | – | 20.9 µM (active) | – | – | 2.96 µM (active) | 833 nM (active) | inactive | –
Cc1nnc(C(=O)NC(C)(C)c2nc(C(=O)NCc3ccc(F)cc3)c(O)c(=O)n2C)o1 | inactive | 0.0042 µM (active) | inactive | – | inactive | – | – | inactive | inactive | inactive | – | – | inactive | – | – | inactive | – | inactive
O=C(O)c1cccnc1 | inactive | inactive | – | inactive | inactive | inactive | 18.7 µM (active) | inactive | inactive | – | – | inactive | inactive | inactive | – | inactive | – | –
